From PubChem
E coli growth-1: bacterial growth inhibition, counter-screen for AddAB inhibitors | inhibition, % at 11.9 µM | actives 0.27% (n = 330,000) | E. coli V3065 growth, OD600 absorbance, 18 h;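 active = inhibition above the campaign's mean inhibition across all tested compounds plus 3 SD, cut at about 9.9% in these data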;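 also: uninfected addAB+ strain grown without phage in ampicillin broth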
AI-2 QS modul: modulators of Vibrio harveyi AI-2 quorum sensing system | AID 2094 | actives 0.4% (n = 300,000) | activity change, % at 7.5 µM | Vibrio harveyi JMH597 AI-2 luminescence/OD600 ratio, 9 h; active compounds read low; strain lacks LuxN and CqsS sensors; 0 = neutral-control median; in the data active = activity change below about -75%, passing the limit was not always enough; inconclusive = no clear call, values can overlap the other calls;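 also: luminescence divided by OD600 gain over 9 h not by final OD600 alone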
E coli growth-2: blocks Escherichia coli growth | OD600 absorbance (concentration not given with the values) | OD600, 23 h; active compounds read low | actives 0.21% (n = 330,000);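 active = OD600 absorbance below the run mean of sample wells minus 3.6 SD, in any replicate, cut at about 0.56 in these data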
Tat transport: inhibitors of E. coli Tat protein transport. E. coli MC4100 TorA-mCherry Tat export, fluorescence. inhibition, % at 10 µM. actives 0.036% (n = 340,000). AID 488895;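 active = mean replicate inhibition at least 50% and at least half of replicates individually reaching 50%; inconclusive = only one of the two criteria met; inactive = neither criterion met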;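 also: exported cargo escapes ClpAP degradation while cytoplasmic cargo is degraded and loses fluorescence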
phage Ecoli inh: E. coli growth loss with phage present; AID 651602; growth absorbance; actives 0.26% (n = 360,000); inhibition, % at 11.9 µM; in the data active = inhibition above about 11%
AddAB inh: less growth of phage-infected E. coli with AddAB; actives 0.29% (n = 330,000); E. coli expressing H. pylori AddAB, absorbance growth; inhibition, % at 11.9 µM; AID 435030; in the data active = inhibition above about 12%
RecBCD conf: confirmation: growth loss of phage-infected RecBCD+ E. coli (RecBCD inhibitor screen); actives 45% (n = 890); E. coli V66 + T4 2- phage, growth OD; inhibition, % at 11.9 µM; shares compounds with phage Ecoli inh;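 active = mean inhibition over triplicates exceeding the hit threshold derived in the original primary screen, cut at about 11% in these data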
Ecoli viability: counter-screen for RecBCD inhibitors: inhibitors of bacterial viability. E. coli viability, absorbance (OD) growth. inhibition, % at 11.9 µM. shares compounds with phage Ecoli inh. actives 29% (n = 890); in the data active = inhibition above about 20%;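 also: E. coli strain V66 grown with compound alone and no phage infection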
AddAB counter: growth loss of phage-infected AddAB E. coli, RecBCD counter-screen. shares compounds with phage Ecoli inh. E. coli expressing H. pylori AddAB + T4 phage, OD growth; gene 2 mutant T4, recBCD-deleted host. inhibition, % at 11.9 µM. actives 45% (n = 890). AID 651984;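 active = mean inhibition above the solvent-only control wells' mean plus 3 SD, cut at about 22% in these data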;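 also: higher means less bacterial growth from phage killing when AddAB is blocked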
Large screens that a line does not name were inactive (follow-up assays come after a bar, where shown). This is a sample that favours compounds with a hit; in the whole collection about 0.79% have one here.

Nc1nc(=O)n(C2OC(CO)C(O)C2O)cc1F (configuration not stated)	phage Ecoli inh 21.1 (no result: E coli growth-1, AI-2 QS modul, E coli growth-2, Tat transport, AddAB inh) | RecBCD conf 25.7 | Ecoli viability 21.1 | AddAB counter 52.8
CC(C)(C)C(=O)ON=C(N)c1ccc([N+](=O)[O-])s1	none (no result: E coli growth-1, AI-2 QS modul, Tat transport, phage Ecoli inh, AddAB inh)
O=C(NN=Cc1cccc(C(F)(F)F)c1)c1ccccc1O	none (no result: E coli growth-1, AI-2 QS modul, Tat transport, phage Ecoli inh, AddAB inh)
O=c1ccc2cc3c([nH]c4ccc(Br)cc43)oc-2c1O	phage Ecoli inh 14.0 | RecBCD conf inactive | Ecoli viability inactive | AddAB counter inactive
CCn1cc(C(=O)NCc2ccccc2)c(=O)c2cc(F)c(N3CCN(C(=O)c4ccco4)CC3)cc21	none
COC(=O)C1=C(C(=O)OC)C2Nc3ccccc3[C@@]23CC(C(=O)OC)N=C3N1 (some centres not stated)	none (no result: E coli growth-1, AI-2 QS modul, Tat transport, phage Ecoli inh, AddAB inh)
C=CCN1c2ccccc2[C@]23CC(C(=O)OC)N(C(=O)c4cccs4)C2=NC(C(=O)OC)=C(C(=O)OC)C13 (some centres not stated)	none (no result: E coli growth-1, AI-2 QS modul, Tat transport, phage Ecoli inh, AddAB inh)
CC(=O)c1sc(NN=Cc2cccc(Br)c2)nc1C	none (no result: E coli growth-1, AI-2 QS modul, Tat transport, phage Ecoli inh, AddAB inh)
Cc1ccc(-c2nc3ccc([N+](=O)[O-])cc3[nH]2)cc1	none
CN(C)CCn1nnnc1SCC1=C(C(=O)O)N2C(=O)[C@@H](NC(=O)Cc3csc(N)n3)[C@H]2SC1	phage Ecoli inh 99 (no result: AI-2 QS modul, E coli growth-2) | RecBCD conf 103 | Ecoli viability 105 | AddAB counter 51
CCc1ccc(NC(=O)CCC(=O)N2CCSc3ccccc32)cc1	phage Ecoli inh 13.6 | RecBCD conf inactive | Ecoli viability inactive | AddAB counter inactive
Cc1[nH]nc(C(F)(F)F)c1N=NN1CCOCC1	Tat transport 83, phage Ecoli inh 100 (no result: E coli growth-1, AI-2 QS modul, E coli growth-2, AddAB inh) | RecBCD conf 99 | Ecoli viability 103 | AddAB counter 100
CCNS(=O)(=O)c1ccc(NC(=O)Cn2nc(C(F)(F)F)cc2C)cc1	E coli growth-1 10.5, phage Ecoli inh 12.0 | RecBCD conf inactive | Ecoli viability inactive | AddAB counter inactive
Cc1cc(=O)[nH]c(N=N/C(=N/Nc2ccc(O)cc2)c2ccccc2)n1	phage Ecoli inh 21 (no result: E coli growth-2) | RecBCD conf 19 | Ecoli viability inactive | AddAB counter 79
CON=CCC(=O)Nc1ccc(Oc2ccccc2)cc1	none (no result: E coli growth-1, AI-2 QS modul, Tat transport, phage Ecoli inh, AddAB inh)
COc1ccc(C2C=CCN(C(=O)c3ccccc3)C(Cc3ccccc3)C(=O)N2Cc2ccc(F)cc2)cc1 (configuration not stated)	none (no result: E coli growth-1, AI-2 QS modul, Tat transport, phage Ecoli inh, AddAB inh)
Cc1ccc(C=CC(=O)Nc2ccc(O)c3c(=O)cc(-c4ccccc4Cl)oc23)cc1	none (no result: E coli growth-1, AI-2 QS modul, Tat transport, phage Ecoli inh, AddAB inh)
O=C(CN1CCCc2ccccc21)NN=Cc1ccccc1	none (no result: E coli growth-1, AI-2 QS modul, Tat transport, phage Ecoli inh, AddAB inh)
COC(=O)C1=C(C)N(CC2CC2)C(=NCc2cccc(Cl)c2)NC1c1ccccc1 (configuration not stated)	none (no result: E coli growth-1, AI-2 QS modul, Tat transport, phage Ecoli inh, AddAB inh)
Nc1nc(F)nc2c1ncn2[C@@H]1O[C@H](CO)[C@@H](O)[C@@H]1O	phage Ecoli inh 75.2 (no result: E coli growth-2) | RecBCD conf 77.5 | Ecoli viability 78.8 | AddAB counter 77.7
COc1ccc(CC(=O)Nc2cc(C)on2)cc1OC	none
COc1ccc(N=C2SC(=Cc3cc(C)n(C)c3C)C(=O)N2C)cc1	none (no result: E coli growth-1, AI-2 QS modul, Tat transport, phage Ecoli inh, AddAB inh)
O=[N+]([O-])c1ccc2nc(-c3ccc(Cl)cc3)[nH]c2c1	phage Ecoli inh 11.1 | RecBCD conf inactive | Ecoli viability inactive | AddAB counter inactive
CO[C@H]1/C=C/O[C@@]2(C)Oc3c(C)c(O)c4c(O)c(c5c(c4c3C2=O)NC2(CCN(CC(C)C)CC2)N=5)=NC(=O)/C(C)=C\C=C\[C@H](C)[C@H](O)[C@@H](C)[C@@H](O)[C@@H](C)[C@H](OC(C)=O)[C@@H]1C	Tat transport 107, phage Ecoli inh 95 (no result: E coli growth-1, AI-2 QS modul, E coli growth-2, AddAB inh) | RecBCD conf 95 | Ecoli viability 99 | AddAB counter 100
COc1ccc(-c2oc3ccccc3c(=O)c2OC(C)=O)cc1	E coli growth-1 12.0, phage Ecoli inh 11.3 | RecBCD conf inactive | Ecoli viability inactive | AddAB counter inactive
Nc1cnn(C2OC(CO)C(O)C2O)c(=O)n1 (configuration not stated)	none (no result: E coli growth-2)
CCOC(=O)c1[nH]c2cc(OC)c(OC)cc2c1NC(=O)c1nonc1C	phage Ecoli inh 14.0 | RecBCD conf inactive | Ecoli viability inactive | AddAB counter inactive
COc1ccc(N(C)S(=O)(=O)c2ccc(Cl)c(C(=O)NNC(=O)c3ccccc3O)c2)cc1	phage Ecoli inh 12 (no result: E coli growth-1, AI-2 QS modul, AddAB inh) | RecBCD conf inactive | Ecoli viability inactive | AddAB counter inactive
O=C(NN=C1CC(=NNC(=O)c2ccncc2)c2ccccc21)c1ccncc1	none (no result: E coli growth-1, AI-2 QS modul, Tat transport, phage Ecoli inh, AddAB inh)
CC(=NNC(=S)Nc1ccccc1)c1ccccn1	phage Ecoli inh 15.6 (no result: E coli growth-1, AI-2 QS modul, E coli growth-2, Tat transport, AddAB inh) | RecBCD conf inactive | Ecoli viability inactive | AddAB counter inactive
Cc1nnc(SCC2=C(C(=O)O)N3C(=O)[C@@H](NC(=O)Cn4cnnn4)[C@H]3SC2)s1	E coli growth-2 0.045, phage Ecoli inh 94 | RecBCD conf 102 | Ecoli viability 104 | AddAB counter inactive
COc1ccc(S(=O)(=O)N(C)CC2Oc3ccc(NC(=O)Cc4ccccc4)cc3C(=O)N(C(C)CO)CC2C)cc1 (configuration not stated)	none (no result: E coli growth-1, AI-2 QS modul, Tat transport, phage Ecoli inh, AddAB inh)
c1ccc(CNc2nc(-c3ccccc3)nc3ccccc23)cc1	none
CCCCCCn1c2c(c(=N)c3c1CCC3)CCC2	none
Cc1c(Cl)sn(-c2ccc(Cl)cc2)c1=O	E coli growth-2 0.062, Tat transport inconclusive, phage Ecoli inh 97.7 (no result: E coli growth-1, AI-2 QS modul, AddAB inh) | RecBCD conf 99.5 | Ecoli viability 99.9 | AddAB counter 99.9
Cc1nnc(SCC2=C(C(=O)O)N3C(=O)C(NC(=O)c4cc(F)c(F)cc4Cl)C3SC2)s1 (configuration not stated)	none
Cn1ccc(=O)c2cc([N+](=O)[O-])ccc21	phage Ecoli inh 14.8 (no result: E coli growth-1, AI-2 QS modul, E coli growth-2, Tat transport, AddAB inh) | RecBCD conf inactive | Ecoli viability inactive | AddAB counter 98.7
Cc1cccc(N=Nc2ccc(O)c3ncccc23)c1	phage Ecoli inh 16 | RecBCD conf inactive | Ecoli viability inactive | AddAB counter inactive
Nc1ncnc2c1ncn2C1O[C@H](CO)[C@@H](O)[C@@H]1O (some centres not stated)	none (no result: AI-2 QS modul, E coli growth-2)
